Test system: VDR:RXRa (NR concentration 270 nM, RXRa partner concentration 90 nM)
Test: PBM binding z-score (relative to random genomic background probes); higher = stronger binding; sequences stand for … in GC…GCGATTGACAGCGTAGAATGAAGG
Experimental: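 Protein-binding microarray (Agilent 4x180K custom design, double-stranded 60-nt probes: 5' GC cap, 34-nt variable region, 24-nt constant primer region; full probe sequence given). Purified or IVT nuclear receptor:RXRα heterodimers (3:1 NR:RXRα, mostly 270:90 nM) or homodimers were incubated for 1 h in PBS with 2% milk and no ligand, then detected with Alexa488 antibodies. Fluorescence from o1-orientation probes (~5 replicates averaged) was converted to z-scores against 500 random hg19 background probes. Variable regions are seed direct-repeat (DR0–DR5) sites, all their single-nucleotide variants and half-site ablations.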

Row | Sequence | PBM binding z-score
1 | GCGACTGGGGCATCAGCAGGTTACCAGAACTTAA | -0.205
2 | ATCTCTAGGTAACCATGTTCAGTGAATGCCGAAC | 0.463
3 | GGAACGAGAGCAAGTTGATAGCAGAGTTTGATGG | -0.392
4 | TCTAGTTGGTCACGGAGGTCTCACACGACGGGTA | 1.65
5 | TCTTGTAGATCAATGGTTAAGAAAGCCGAAGCCT | 0.403
6 | GGAACGAGGGCAAGTTGATACCAGAGTTTGATGG | 1.1
7 | TCTGCTAGGTCAACGATGGTCGGCTAATCTGCTA | 1.42
8 | CCTGCTGGGCCATCAGGTCATTGATATCAACGTT | 1.59
9 | CGAACGAGGGCATGAGTTGGTAGCAAATGCCGAT | 0.602
10 | CCTACGGGGCCATTCAGAGGTCATTGATCATATG | 5.2
11 | ACTAGCAGGCCAAGTGTCACTCAAGATTAGTCCG | -0.322
12 | TGAATGAGGTCATAAGATCAGGGAACGTTGCAAA | 4.71
13 | ACTTACGGGTCAACGAGATTATAGCACGCGTATA | 5
14 | CGAATTAGGTCAAGGACAGTGAATCTCCGCACGC | 1.61
15 | CCGAGTAGGTTACGGGGCATTCAGGCAACGGTGA | 0.208
16 | ACCGAAAGGTCGAGGTGAGTATAGAGAAAGGGAA | 2.82
17 | AGAATGAGGTTAAGCTCAGGGAAACAGAATACAT | 1.26
18 | ACTAGCAGGACAAGTTTGGGTCACTCAAACAAAG | 0.698
19 | TGTCGGAGGACACGAAAGGTCAGAGCTCGACATC | 3.34
20 | TGTCAAAGTTCAAATGTAACGTAAGTATCCACAC | 4.57

Row | Sequence | PBM binding z-score
21 | CAAACTAGGTCACAGAGGTCAAGGTCCGTGCGTA | 7.73
22 | ATCGCTAGGTAAAGATAGTTCAGTGAATGCAAAT | 0.0952
23 | ACAGACAGGTGAGTGAAGGTAGCTCAGCTGGACG | -0.56
24 | CTCGAAAGGTCGTGCTCAGGTGCGTATACCAAAC | 3.57
25 | CCTACTGGGCCATTCAGAGGTCATTGCTCATATG | 3.84
26 | CCTAGTTGGTCAGGAGGTCACTCACCGGATATGA | 3.4
27 | CCTTACGGGTCACTCGAGGTTATAGCATCGGAGT | 5.11
28 | TCTCGGAGGACACGAAGGTTAGAGCTTTCCAGAG | 0.237
29 | CATGCTAGGTCAATGGTCAGCTAAAGCAGCTCGC | 1.06
30 | GGAACGAGGGCATTCGAGGTGATAGCATGGCGAT | 2.4
31 | TAGCCGAGGTCAGATCGGGCCAGTATACGCTATA | 4.26
32 | GCAGACAGGTGAAACGCCGGTAACTCAGGGTGGC | -0.708
33 | GCATATAGGTAATACAAGCTGAAAGTCCGATTGT | -0.105
34 | ACTCTGAGGACAAAGGTCAGAGCTACGCCAGTGA | 3.49
35 | TAGCCTAGGCCATTCAGGGGCCAGTATAGAAAGC | -0.423
36 | CGTCAGAGTTCAAGGTAACGTAACAGAAAGCAGC | 4.23
37 | CGAACGAGGGCATGAGTTGATAGTAAATGCCGAT | 1.17
38 | CAAACTAGATCAAGAGGTCAAAGTCCGCTTCCCG | 4.68
39 | CCTTACGGGTCACTGACAGGTTATAGAATTTGGA | 3.69
40 | TCATATAGGCAAAGGTGAAAGTCGAACGATATGA | 0.976
